Source: PubChem BioAssay AID1159506 (National Center for Advancing Translational Sciences (NCATS), 2015)
Over roughly 59,000 sequences, the read-out has its median near -0.00055; the lowest 2% begin near -2. Shown is part of a subset that was picked to be rich in the lowest values.

test: Identification of proteins required for the processing of the EWS-FLI1 nascent transcript; conditions: TC32 Ewing sarcoma NR0B1-luc vs CMV-luc (EWS-FLI1 target promoter against control promoter), 48 h; screened at 20 nM (by protocol);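 note: robust z of luciferase light less the median z of siRNAs with the same seed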
Description: Ewing sarcoma (ES) cells depend on the EWS-FLI1 fusion transcription factor for cell survival. Using an assay of EWS-FLI1 activity and genome-wide siRNA screening we have identified proteins required for the processing of the EWS-FLI1 nascent transcript. Parallel genome-wide siRNA-mediated RNAi screens were conducted in Ewing sarcoma TC32 cell lines expressing a luciferase (luc) reporter protein driven by either the promoter of the EWS-FLI1 target gene NR0B1 (TC32-NR0B1-luc) or the CMV promoter (TC32-CMV-luc). Luciferase activity was assessed 48 hours post siRNA-transfection.
Twenty microl of serum-free media containing Lipofectamine RNAiMax (0.05 microl) was added to wells containing siRNA (0.8 pmol). Lipid and siRNA were allowed to complex for 45 min at ambient temperature before addition of 600 cells in RPMI-1640, 20% FBS to yield final transfection mixtures containing 20 nM siRNA in RPMI-1640, 10% FBS. Luciferase expression was measured using OneGlo (Promega, Madison, WI). The genome-wide screening campaign was conducted using Ambion's human genome library version 4.1 (Ambion, Austin TX). This library targets approximately 21000 human genes, three siRNAs per gene. Each siRNA is arrayed in an individual well of a 384-well plate. Parallel transfections were conducted in TC32-NR0B1-luc and TC32-CMV-luc cell lines and luciferase expression (OneGlo, Promega) was assayed 48 h later on a PerkinElmer Envision 2104 Multilabel plate reader (PerkinElmer, Waltham, MA). Qiagen's AllStars Negative control was incorporated on all screening plates for normalization (16 wells per plate). Qiagen, Germantown, MDsiGL4 was incorporated as a positive transfection control (16 wells per plate) on all plates. […] The raw luciferase data for the NR0B1- and CMV-luc screens were normalized and z-score-MAD transformed using standard methods (Chung et al., 2008). The miRNA-like seed sequence of every siRNA was determined and the median z-score for all siRNA sequences with the same seed sequence was calculated. This z-score was subtracted from the z-score associated with each siRNA with that seed sequence to generate a seed-adjusted z-score value (Z) that was used when the results for the three siRNAs corresponding to each gene were compared (Marine et al., 2012)

Row | Sequence | seed-corrected z-score
1 | AAAGUAUCGGUAUUUGUCU against NDUFB9 | 0.025
2 | UUUGGAAGACUGGAGCAGG against CTIF | 0.631
3 | UUCGCUGACUCUGUAACCC against CACNB4 | -0.0786
4 | UGAACAUCCAGUUCUUCCC against CHERP | -1.4
5 | AAAAUUUCAUCCAUCAAUC against NUS1 | 0.0341
6 | AUCGCUGUUAAGAAGCUCC against CIITA | -0.918
7 | UGGUAUAUAAGGGAUGAGC against ZNF611 | -2.07
8 | UCACUGUUUACUUAGCGCU against HIST1H2BJ | 1.62
9 | AUAGUAAAUAAACACUGCC against RHBDL2 | -2.55
10 | UAUUUCCAUCGGAUGAUGC against GJD3 | -0.0376
11 | UGUCUUCUAAAGUAAGUGG against ZNF77 | -2.26
12 | UUAGAUACGACAUAAGCAG against PGAP1 | 0.122
13 | UAAUUGCUGAUAUUCGAGC against EPB41L3 | -0.247
14 | AAGGCUCUGACAACGAUUC against LMNB1 | -1.07
15 | AUAGGUGUCCUUCAGGUCC against MYL5 | -0.00285
16 | UAAGCUAUUUCCUCGGCUC against MTCH2 | 0.402
17 | UUUAUUCUAAACACGUACU against RHBDD3 | -0.246
18 | UAGGUUGCAUCAUAGAGGG against CFL1 | -2.11
19 | AAUAGGAUAAAUGUUCCGG against SMURF2 | 0.293
20 | UCGGAUACGGGUGUGAUAC against SNX32 | 0.403
21 | UUGCUUUCGAGACCAGCUC against C11orf16 | -2.33
22 | UACUUAUCUCUGUCUGUUU against UBE2D3 | -1.14
23 | UGAGCGAUUGUUAAAUGCC against ZNF781 | -0.576

Row | Sequence | seed-corrected z-score
24 | UAACGAAUAAUCAUCUUCC against ICE1 | 0.115
25 | UUUCGGAUGAGCACGCAGC against APRT | -0.0241
26 | UCACGUUUCACCAAGAUGC against EIF4A3 | -2.2
27 | UCUGCUGCUCGUCAAGUUC against MAP2K2 | 1.77
28 | UCAAUUCAGACUGUAAUGC against PTPDC1 | -0.0227
29 | UCCAGUUCUUUCUUGGUCG against GTPBP6 | 0.447
30 | UUUGUGCUGCUUGUUCUCG against ADCK3 | -1
31 | UCUUGUCCAAGACUCCUUC against SMTN | -0.516
32 | ACUGGAAUAAGACCGGCUG against EMCN | -0.0798
33 | GAAUGUUCAUGUGAAAUGC against ZNF365 | 1.68
34 | UAAAGGGAAAUUUCCACCA against CDH16 | 0.815
35 | AUAGGCAUAUGGUUAGGCC against SS18 | -2.03
36 | ACAGUUAAGACACCACUCC against FXN | 1.1
37 | UACAAAAACGAUGGCAUCC against CCL17 | -0.409
38 | UAUUUAUUAGAAACAUGGG against ZNF415 | -2.45
39 | AAAUCGUUCAAUUACAUCC against ADAM17 | 0.501
40 | UGAACUAUUGGAAUGUCUC against SEC11C | 0.165
41 | UACGUGUUGAUUUGUCAGC against ANKZF1 | 0.382
42 | AGACUUGCGAACAUGAUUC against CGGBP1 | 0.518
43 | UCAGCUGCACUUUCAGUAG against GOLGA8J | -1.61
44 | UUUGCAAUGACACGAAGCC against APOL4 | 0.249
45 | UCCACGAAUAGCAAUAUGC against KIDINS220 | -1.19
46 | AAACUUGUCAUCAGCACGC against MUC13 | 0.662

Row | Sequence | seed-corrected z-score
47 | AAUGAAAUAGUGCUGUUUG against KCTD1 | 0.318
48 | UUGGUGCACAGCCUGGUAC against TSPAN32 | -0.435
49 | UGACUGGAUAUAUCCACUG against RAB20 | 0.37
50 | UGUCAGUAUAGCACAGAUC against EFTUD2 | -2.05
51 | UUCUGCGUCACUUUCUACC against CRNKL1 | -0.902
52 | UACGGUUCUUCCUGGUUGG against C1QA | 1.29
53 | UUCACCAUGACAGCCGAAG against RPL37AP8 | -0.494
54 | UAAGAACAUAGUACAGCUC against LDB1 | -0.519
55 | AAAGAUUAAGGUACCAUAG against OR5J2 | 0.72
56 | UUUGAUGAUCUGUAAGGCC against CNOT10 | -2.03
57 | UGCUGUAUCCUCUAUAUCC against RFX5 | -0.0572
58 | AAUGUAAGGCCUUAAAUCG against MRPS27 | 0.696
59 | UUUGGGAUUUCCAUUGUCU against LRP2BP | 0.259
60 | AUAGAGCCCAUUAUGCUUU against PSG11 | -1.42
61 | AAACAGACCACCUCGUAGG against MTUS2-AS1 | 0.795
62 | UUUCACUCAACCAUCAUUG against HOPX | -0.598
63 | AAUCUCACAGGUGAAGUGG against OR2S2 | -0.14
64 | AUAGUGUCGAUAAAAACCU against CHRNA1 | 0.527
65 | UUCGGACUCAGCUUCUCCA against EXD3 | 0.0948
66 | UACUUUCAUAUGCAGGUCC against PCDH8 | -1.4
67 | UGUACUUUAAUAGAGAUAC against MRPS10 | -0.197
68 | UGAGUCAAAUGUUCUUUGG against KLF16 | 0.422
69 | UUCCAUAUAGCAGUGCACU against NDUFAF1 | 1.09

Row | Sequence | seed-corrected z-score
70 | UGAGCUACAUGUGAAGGCC against ZNF35 | -0.965
71 | UACUCGCUCACCACAAAGG against SRSF4 | -0.234
72 | UCUUUGCUAAGCUCGGAGG against RAD51C | -2.07
73 | UUUGUUCCUUUUCGAGUUC against CCDC127 | 2.99
74 | UUCACUCUCAAACUGGUCC against CNOT3 | -0.499
75 | UGUCCAGAUAAGGAGACGC against PINLYP | -1.21
76 | UUGUGAACAGUUGAGGUGC against OSBP2 | -0.0205
77 | UUCCUCAUGAGCACCAUCC against TEDDM1 | 0.185
78 | UCAAAUUCGUCCUGGGUCC against UGT1A5 | -1.44
79 | AUACCGAUCAUAGCACAUC against OR2A12 | 0.195
80 | UCAAUGAUCUCGAUGAUGA against PLEC | -0.0712
81 | UAAGAUAUUUGUCCAACAG against YWHAB | 0.25
82 | UAGCAGAUGAGAGACUAUG against MRPS24 | -0.269
83 | UGCAUUUCUAUAUUCAACC against TLE4 | -0.442
84 | UCGGUGUUCACGUAGCCCU against SYNGR3 | -0.68
85 | ACAUCACAAAGUAUUAAUC against LOC643855 | 0.14
86 | AACAUAACAGUUGAAGUGA against TMEM244 | -0.604
87 | UUGAACUCAGCGAUCAUCU against TNNC2 | -0.279
88 | UGCAAUAGCAGAGUAUUCC against UBE2Q1 | 0.662
89 | UCCGAUAGAGGUUAGACCG against PPT2 | -0.518
90 | AUGGUAGUAAUCGCGGGCG against HSPA12B | -2.44
91 | AACUGAACAUUUAUAGAGC against MTERF2 | 1.28
92 | AACUUGAUCAAGUAGCUCG against EBLN1 | -0.0938

Row | Sequence | seed-corrected z-score
93 | UUCGCUUAACAUGCUCUCC against SKIL | -1.15
94 | AUCUGUAUAAUCGACAGGC against BARD1 | -1.42
95 | UAUCUGAGAGUGAUCCUUC against LRRC47 | 1.55
96 | UUUCCUUCUGCUCUCGUGC against RCAN3 | 0.855
97 | UUUGUUGCAGAAUACAUAG against CTH | -13.9
98 | AAACGGUCCAGGUAAUUCA against CCND2 | -1.57
99 | UACUCUUAAAGUGAUGUUA against PPP1R1C | 0.297
100 | UACGAUCAAAGGUUGAUUC against ATF7IP | -4.54
101 | AGUGGAACAAGAUCUCAGU against NOL6 | 0.803
102 | AAAGAUACAGGUUAAAGGC against HIST2H2BF | -0.321
103 | UACUGGUCUAGGAGGUAUG against ERRFI1 | -0.314
104 | UUGCUAUCCAUGUAUAGCC against SLITRK1 | 0.475
105 | AGUGGAAACAGGAUGGAUG against GAL3ST4 | -0.271
106 | UUCUUGAAAAGGCAACAGU against POC1A | 0.91
107 | UUUGUUUGCACCAGUUGUC against OTUD1 | 0.434
108 | UGUCAUAUGGGCUUGCUCC against CEP250 | -0.255
109 | UUCCAUAUUACCGAGGUCC against ALCAM | 0.291
110 | UUGAGGUUACUGGAGCUGC against ZNF683 | -0.208
111 | UGUCUUUCAAACGUAGGCC against ZNF792 | -3.5
112 | UAUGGACCCAUCAUACUGG against CADM4 | 0.833
113 | AUUCAUUCUUAUUAAGUGC against GPX5 | -0.0754
114 | UGAUUAUUAGGUACUACCC against RCN2 | -2.4
115 | AUUCUUAAACGUGAUUUCC against NICN1 | 0.117

Row | Sequence | seed-corrected z-score
116 | UGAACAGUCGCCGCUCUCU against ZNF418 | 0.482
117 | UAAGUAUAACCAUCUGUUC against OR6C2 | 0.149
118 | AAACUAAUGAAAUAGUGCC against GPR39 | -0.0661
119 | UGAUGGUUGAAAUACUGGU against CITED2 | -2.05
120 | UUCAUCAUCGAGGUCAUCC against DPF2 | -3.12
121 | AACUCUAUUCAUGAGCUCG against ANGPTL5 | 0.0468
122 | UAUAUCAUUAAGCAAUGCC against SF3B1 | -3.22
123 | GAAGCUAUCCCAGCUCUCA against RPL21P131 | 0.152
124 | UACGAGUCACGGGAAAUAC against TAF5 | 0.238
125 | AGAUAGUACACUCAUAUGG against ZNF791 | -2.77
126 | AAGCUUUUUAUUGGAGUUC against ZNF852 | 1.01
127 | AGUAUUAUCACGUUAGUGG against NUP88 | -0.85
128 | UCCGGAACAUAUGUUGUCG against TNFRSF11B | -0.942
129 | UGUUUUACAAGCAAUGUCC against TEX19 | -2.08
130 | UUUGGGUAGAGGCCGAAUG against DNAJC13 | -2.18
131 | UGAUUGGUUACUGCCCAGG against TAS2R20 | -4.87
132 | UCAGUUUACCUGAGAAGCC against C22orf39 | -0.529
133 | UAUGUACUUCAGGCGCCUG against SLC35A2 | 0.271
